The values below come from PubChem BioAssay (EPA / NIEHS).

The target of assay [1] is Norway rat Vesicular Monoamine Transporter (VMAT2), neurotransmitter transporter, Slc18a2 (gene 25549) (UniProt Q01827). The assay can be described thus: NVS_TR_rVMAT2: NovaScreen (NVS) Transporter Assay for Norway rat Vesicular Monoamine Transporter (VMAT2), neurotransmitter transporter (AID 2283376).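 Further: actives lower the bound radioligand signal below the DMSO level.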 An outline of the steps: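 Using rat forebrain membranes, specific radioligand binding to VMAT2 was measured by filtration and scintillation counting after 1 hour. Chemicals screened at 25 uM in duplicate, actives retested in concentration series, DMSO baseline.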
Norway rat Vesicular Monoamine Transporter (VMAT2), neurotransmitter transporter, Slc18a2 (gene 25549), sequence (Q01827 whole entry, looked up): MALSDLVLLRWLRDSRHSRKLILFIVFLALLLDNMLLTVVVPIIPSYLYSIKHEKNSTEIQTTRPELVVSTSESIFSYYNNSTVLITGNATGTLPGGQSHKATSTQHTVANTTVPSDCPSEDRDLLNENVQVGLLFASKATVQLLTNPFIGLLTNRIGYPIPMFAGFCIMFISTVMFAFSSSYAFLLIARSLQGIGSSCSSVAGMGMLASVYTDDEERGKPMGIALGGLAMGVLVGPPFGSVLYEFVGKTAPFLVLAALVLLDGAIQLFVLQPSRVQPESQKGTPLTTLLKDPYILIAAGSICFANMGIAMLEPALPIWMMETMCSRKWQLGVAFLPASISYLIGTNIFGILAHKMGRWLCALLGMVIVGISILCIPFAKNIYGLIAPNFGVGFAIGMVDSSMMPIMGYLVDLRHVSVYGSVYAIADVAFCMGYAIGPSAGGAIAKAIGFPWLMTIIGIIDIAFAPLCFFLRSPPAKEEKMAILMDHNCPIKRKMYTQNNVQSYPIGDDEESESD

Assay [2] can be described thus: TOX21_TRB_BLA_Agonist_Followup_viability: Viability Assessment in the Tox21 Thyroid Hormone Receptor beta Agonism Beta-lactamase (BLA) Follow-Up Assay (AID 2283956). An outline of the steps: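 Viability was read as CellTiter-Glo luminescence in the same wells as the TRb-bla agonist read-out. HEK293T GAL4-TRb LBD cells were treated for 18 h (37C, 5% CO2) at 11 concentrations in triplicate. Fits were bidirectional versus DMSO baseline.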

In assay [3] the target is bovine Gamma-Aminobutyric Acid Type A Receptor BDZ, alpha 1 site (GABARa1), GABRA1 (gene 780973) (UniProt P08219). Description: NVS_LGIC_bGABARa1: NovaScreen (NVS) Ligand-Gated Ion Channel Assay for bovine Gamma-Aminobutyric Acid Type A Receptor BDZ, alpha 1 site (GABARa1) (AID 2283321). An outline of the steps: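 Bovine cortex membrane preparation, benzodiazepine site on GABA-A alpha1; specific radioligand displacement read after 0.75 h by filtration and scintillation. Screen at 25 uM, then singleton titrations up to 50 uM; DMSO baseline.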
bovine Gamma-Aminobutyric Acid Type A Receptor BDZ, alpha 1 site (GABARa1), GABRA1 (gene 780973), sequence (P08219 whole entry, looked up): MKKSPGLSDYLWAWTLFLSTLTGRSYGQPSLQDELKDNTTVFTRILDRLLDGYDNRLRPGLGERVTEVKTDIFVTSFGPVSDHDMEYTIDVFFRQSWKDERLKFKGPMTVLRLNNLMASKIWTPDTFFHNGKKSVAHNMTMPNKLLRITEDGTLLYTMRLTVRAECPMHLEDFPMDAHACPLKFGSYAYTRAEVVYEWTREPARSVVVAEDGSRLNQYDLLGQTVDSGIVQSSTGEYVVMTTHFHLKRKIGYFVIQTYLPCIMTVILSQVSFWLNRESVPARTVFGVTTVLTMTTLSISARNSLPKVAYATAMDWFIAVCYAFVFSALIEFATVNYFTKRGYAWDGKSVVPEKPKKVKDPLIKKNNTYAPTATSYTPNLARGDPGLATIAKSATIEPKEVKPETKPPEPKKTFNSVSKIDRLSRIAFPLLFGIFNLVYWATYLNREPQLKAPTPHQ

Assay [4] deals with rat Gamma-Aminobutyric Acid Type A Receptor BDZ, alpha 6 site (GABARa6), Gabra6 (gene 29708) (UniProt P30191). The assay can be described thus: NVS_LGIC_rGABARa6: NovaScreen (NVS) Ligand-Gated Ion Channel Assay for rat Gamma-Aminobutyric Acid Type A Receptor BDZ, alpha 6 site (GABARa6) (AID 2283339). An outline of the steps: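 Actives from a 25 uM duplicate screen were retested in concentration series (max 50 uM). Specific radioligand displacement from rat cerebellar membranes was counted by filter-based scintillation at 1 h; DMSO served as baseline.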
rat Gamma-Aminobutyric Acid Type A Receptor BDZ, alpha 6 site (GABARa6), Gabra6 (gene 29708), sequence (P30191 whole entry, looked up): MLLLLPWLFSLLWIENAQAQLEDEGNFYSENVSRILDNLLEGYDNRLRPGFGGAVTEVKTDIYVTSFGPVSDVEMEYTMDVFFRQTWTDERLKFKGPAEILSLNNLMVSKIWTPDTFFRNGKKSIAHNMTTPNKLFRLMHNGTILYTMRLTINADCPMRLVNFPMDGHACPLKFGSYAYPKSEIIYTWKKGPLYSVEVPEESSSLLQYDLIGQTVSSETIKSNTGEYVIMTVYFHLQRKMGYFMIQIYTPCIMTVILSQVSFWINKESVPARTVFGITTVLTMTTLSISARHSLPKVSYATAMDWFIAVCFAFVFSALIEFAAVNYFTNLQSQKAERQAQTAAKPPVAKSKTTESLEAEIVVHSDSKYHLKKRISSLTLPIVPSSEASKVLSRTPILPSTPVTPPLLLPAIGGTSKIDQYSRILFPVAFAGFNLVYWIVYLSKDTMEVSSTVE

Assay [5] deals with rat Oxytocin Receptor (OXT), Oxtr (gene 25342) (UniProt P70536). Description: NVS_GPCR_rOXT: NovaScreen (NVS) G Protein-Coupled Receptor Assay for rat Oxytocin Receptor (OXT) (AID 2283330). A digest of the protocol: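 Binding to rat uterine membrane receptor was followed by scintillation counting of filter-trapped radioligand after 1 h. A 25 uM duplicate single-point screen preceded concentration series with a top of 50 uM. Signal loss was analysed relative to DMSO.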
rat Oxytocin Receptor (OXT), Oxtr (gene 25342), sequence (P70536 whole entry, looked up): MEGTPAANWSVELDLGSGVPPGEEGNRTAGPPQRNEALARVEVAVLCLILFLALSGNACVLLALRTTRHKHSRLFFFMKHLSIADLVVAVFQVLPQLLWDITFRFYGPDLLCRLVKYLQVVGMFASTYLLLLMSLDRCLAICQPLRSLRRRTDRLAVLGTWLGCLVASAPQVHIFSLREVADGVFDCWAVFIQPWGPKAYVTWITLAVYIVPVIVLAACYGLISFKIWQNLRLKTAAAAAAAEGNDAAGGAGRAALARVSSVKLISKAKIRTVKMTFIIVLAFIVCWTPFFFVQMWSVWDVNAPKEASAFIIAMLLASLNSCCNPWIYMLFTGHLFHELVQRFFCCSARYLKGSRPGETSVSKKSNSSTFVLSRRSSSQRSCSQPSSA

Assay [6] concerns the target Estrogen receptor (Homo sapiens) (UniProt P03372). The assay can be described thus: NVS_NR_hER: NovaScreen (NVS) Nuclear Receptor Binding Assay for human Estrogen Receptor (ER) (AID 2283348). An outline of the steps:
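Cell-free MCF7-derived ER preparation, specific radioligand displaced by test compound, read by scintillation counting 18 h post-dosing. Duplicate single-point 25 uM screen, then concentration-response confirmation; DMSO baseline.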

For assay [7], the target named is mouse Estrogen Receptor alpha (Era), Esr1 (gene 13982) (UniProt P19785). Description: NVS_NR_mERa: NovaScreen (NVS) Nuclear Receptor Binding Assay for mouse Estrogen Receptor alpha (Era) (AID 2283378).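 Further: hit means loss of bound radioligand signal relative to DMSO.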 An outline of the steps:
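Cell-free radioligand competitive displacement binding, read by filter-based scintillation counting 18 h after dosing. Primary screen run in duplicate at 25 uM, actives retested in concentration series; loss of signal versus DMSO.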

The nature of assay [8]: TOX21_p53_BLA_p2_viability: Viability Assessment in the Tox21 HCT-116 p53 Agonism Beta-lactamase Assay, Phase 2 (AID 2283591).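 Further: compound exposure lasted 16 h at 37 °C; actives lower the ATP signal meaning cytotoxicity.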 An outline of the steps:
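Cytotoxicity readout: CellTiter-Glo ATP luminescence, 30 min at room temperature, after the beta-lactamase read. Cells were HCT116 exposed 16 h at 37C to compounds pin-transferred at 217-fold dilution from DMSO stocks.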

The target of assay [9] is Cellular tumor antigen p53 (Homo sapiens) (UniProt P04637). Description: TOX21_p53_BLA_p3_ratio: Tox21 HCT-116 p53 Agonism Beta-lactamase Assay, Ratio, Phase 3 (AID 2283596). An outline of the steps: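 Cells were seeded at 4000/well, rested 5 h at 37C, then dosed with DMSO compound solutions (217-fold dilution) for 16 h. CCF4-AM substrate was loaded for 2 h at room temperature, and the 460/530 nm emission ratio was fitted for gain of signal versus DMSO.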
Cellular tumor antigen p53 (Homo sapiens), sequence (P04637 whole entry, looked up): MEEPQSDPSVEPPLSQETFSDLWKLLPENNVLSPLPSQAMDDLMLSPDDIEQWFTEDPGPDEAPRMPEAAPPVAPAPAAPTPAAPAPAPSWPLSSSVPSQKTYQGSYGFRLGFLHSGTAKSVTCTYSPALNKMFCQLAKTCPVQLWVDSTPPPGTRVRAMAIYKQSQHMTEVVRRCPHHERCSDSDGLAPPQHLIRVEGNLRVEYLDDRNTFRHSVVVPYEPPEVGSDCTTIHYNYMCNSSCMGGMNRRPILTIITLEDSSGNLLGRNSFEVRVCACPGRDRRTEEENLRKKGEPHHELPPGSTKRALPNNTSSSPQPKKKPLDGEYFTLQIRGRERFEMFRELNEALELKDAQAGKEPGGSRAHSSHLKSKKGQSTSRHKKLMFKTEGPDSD

For assay [10], the target named is bovine Estrogen Receptor (ER), ESR1 (gene 407238) (UniProt P49884). The assay can be described thus: NVS_NR_bER: NovaScreen (NVS) Nuclear Receptor Binding Assay for bovine Estrogen Receptor (ER) (AID 2283345).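 Further: actives lower the bound radioligand count which means they displace the ER ligand.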 A digest of the protocol: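 Cell-free radioligand binding with receptor from bovine uterine membranes, read by scintillation counting 18 h after dosing. Loss of specific binding was scored against DMSO; primary screen at 25 uM in duplicate, actives then run as concentration series.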
bovine Estrogen Receptor (ER), ESR1 (gene 407238), sequence (P49884 whole entry, looked up): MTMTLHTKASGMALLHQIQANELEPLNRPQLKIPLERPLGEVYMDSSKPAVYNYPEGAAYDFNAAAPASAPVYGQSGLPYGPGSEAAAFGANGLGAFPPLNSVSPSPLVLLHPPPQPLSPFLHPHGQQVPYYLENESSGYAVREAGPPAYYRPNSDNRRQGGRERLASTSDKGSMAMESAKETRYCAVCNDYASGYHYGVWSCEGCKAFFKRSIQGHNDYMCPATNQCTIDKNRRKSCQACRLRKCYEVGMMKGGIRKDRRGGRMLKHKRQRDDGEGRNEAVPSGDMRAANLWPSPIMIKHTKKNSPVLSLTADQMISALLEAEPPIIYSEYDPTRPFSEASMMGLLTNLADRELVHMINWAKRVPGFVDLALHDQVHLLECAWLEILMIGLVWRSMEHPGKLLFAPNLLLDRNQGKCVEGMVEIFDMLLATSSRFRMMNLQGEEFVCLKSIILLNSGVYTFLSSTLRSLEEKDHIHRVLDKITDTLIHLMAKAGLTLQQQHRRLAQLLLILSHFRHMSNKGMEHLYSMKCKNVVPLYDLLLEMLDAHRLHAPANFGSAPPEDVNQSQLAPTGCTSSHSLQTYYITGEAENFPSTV

Assay [11] concerns the target Cellular tumor antigen p53 (Homo sapiens) (UniProt P04637). The assay can be described thus: TOX21_p53_BLA_p2_ratio: Tox21 HCT-116 p53 Agonism Beta-lactamase Assay, Ratio, Phase 2 (AID 2283592). A digest of the protocol:
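First, HCT116 reporter cells settle for 5 h at 37C. Next, DMSO compound solutions are pinned in (217-fold dilution) and left 16 h. Finally, CCF4-AM substrate is loaded 2 h at room temperature and the 460/530 nm ratio read.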

Assay [12] can be described thus: TOX21_p53_BLA_p3_viability: Viability Assessment in the Tox21 HCT-116 p53 Agonism Beta-lactamase Assay, Phase 3 (AID 2283593).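 Further: cells exposed to compound for 16 h before reading.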 A digest of the protocol:
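Cellular ATP was quantified by CellTiter-Glo luminescence, read after 30 min at room temperature. Beforehand, HCT116 cells (4000/well) received compound 5 h post-seeding, 217-fold diluted from DMSO, then incubated 16 h at 37C.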

Assay [13] concerns the target Cellular tumor antigen p53 (Homo sapiens) (UniProt P04637). Description: TOX21_p53_BLA_p4_ratio: Tox21 HCT-116 p53 Agonism Beta-lactamase Assay, Ratio, Phase 4 (AID 2283601). A digest of the protocol: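 Signal is the blue/green (460nm/530nm) ratio of cleaved versus uncleaved CCF4-AM substrate, read after 2 h substrate loading. Cells were HCT116 carrying the p53-responsive beta-lactamase reporter, dosed 16 h at 37C, 5% CO2; CellTiter-Glo measured in parallel.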

Assay [14] can be described thus: CCTE_Harrill_HTTr_Viability_MCF7: CCTE's 6-hour Cell Viability Assessment for the High-Throughput Transcriptomics (HTTr) Platform, in MCF-7 cells cultured in DMEM + 10% fetal bovine serum, Harrill Lab (AID 2284010; active means hit-call score of the fitted dose curve at least 0.9, where 1 is the maximum; inactive means score below 0.9). A digest of the protocol:
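Eight-point concentration series, six-hour exposure. Propidium iodide exclusion imaged to assess membrane integrity as a cytotoxicity readout; bidirectional fitting was done with DMSO as negative control and activity baseline.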

Assay [15] is described as follows: CCTE_Harrill_HTTr_CellCount_MCF7: CCTE's Cell Proliferation Assessment for the High-Throughput Transcriptomics (HTTr) Platform, Harrill Lab (AID 2284012).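 Further: count of Hoechst-stained nuclei per well by high-content imaging in MCF-7 cells; cells exposed to compound for six hours; intended direction is loss of nuclei count meaning fewer cells.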 A digest of the protocol:
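For this full-screen endpoint, MCF-7 cultures received eight compound dilutions for six hours. Well nuclei counts from Hoechst imaging were analyzed relative to DMSO.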

Results filed as inconclusive are left out. Calls of active or inactive are those of the source. How the source made its calls, unless noted: active means hit-call score of the fitted dose curve at least 0.9, where 1 is the maximum; inconclusive means response in the unintended direction; inactive means score below 0.9.

mouse Estrogen Receptor alpha (Era), Esr1 (gene 13982), sequence (P19785 whole entry, looked up): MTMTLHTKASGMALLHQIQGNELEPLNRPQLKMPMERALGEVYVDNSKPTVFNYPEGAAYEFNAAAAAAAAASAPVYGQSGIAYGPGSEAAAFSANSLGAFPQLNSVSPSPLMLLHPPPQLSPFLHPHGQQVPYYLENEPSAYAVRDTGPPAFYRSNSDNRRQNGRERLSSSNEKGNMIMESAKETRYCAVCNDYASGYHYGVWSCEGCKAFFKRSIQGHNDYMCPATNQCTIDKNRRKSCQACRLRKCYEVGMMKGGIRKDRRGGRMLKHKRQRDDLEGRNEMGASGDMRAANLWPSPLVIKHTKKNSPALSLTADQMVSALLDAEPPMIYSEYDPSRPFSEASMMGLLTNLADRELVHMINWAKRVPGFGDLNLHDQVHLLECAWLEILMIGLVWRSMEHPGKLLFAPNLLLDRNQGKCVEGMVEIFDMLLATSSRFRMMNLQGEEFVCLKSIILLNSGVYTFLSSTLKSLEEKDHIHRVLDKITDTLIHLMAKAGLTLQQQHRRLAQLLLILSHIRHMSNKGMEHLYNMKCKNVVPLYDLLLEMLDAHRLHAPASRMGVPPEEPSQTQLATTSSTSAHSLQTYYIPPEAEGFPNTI
Estrogen receptor (Homo sapiens), sequence (P03372 whole entry, looked up): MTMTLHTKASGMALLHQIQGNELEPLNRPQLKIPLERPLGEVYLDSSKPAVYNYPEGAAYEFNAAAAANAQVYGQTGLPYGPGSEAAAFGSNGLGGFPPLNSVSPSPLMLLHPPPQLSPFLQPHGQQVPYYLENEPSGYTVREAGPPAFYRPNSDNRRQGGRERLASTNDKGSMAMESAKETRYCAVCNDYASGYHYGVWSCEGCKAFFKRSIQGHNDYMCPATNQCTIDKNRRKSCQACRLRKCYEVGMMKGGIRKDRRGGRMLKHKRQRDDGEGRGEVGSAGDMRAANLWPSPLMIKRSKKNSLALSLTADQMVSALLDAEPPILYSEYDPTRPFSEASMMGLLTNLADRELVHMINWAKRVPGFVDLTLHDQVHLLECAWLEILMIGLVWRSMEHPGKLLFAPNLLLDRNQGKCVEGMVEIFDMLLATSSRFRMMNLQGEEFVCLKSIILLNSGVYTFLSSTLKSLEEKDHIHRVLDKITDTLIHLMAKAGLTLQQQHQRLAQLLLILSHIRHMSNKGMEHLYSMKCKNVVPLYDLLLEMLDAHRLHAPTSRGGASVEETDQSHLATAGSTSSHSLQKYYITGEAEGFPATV

In the case of `O=C(c1ccccc1)c1ccc(O)cc1O`, the compound was called inactive in assay [1] and in assay [2].
Take `O=C1c2ccccc2C(=O)c2c(Cl)cccc21`: the compound was classed as inactive in assay [1].
On to `NC(=O)N1c2ccccc2C=Cc2ccccc21`, for which the compound was called inactive in [3] and in assay [4].
With `NC(N)=O`, the compound was classed as inactive in [5].
Take `COc1ccc(OC)c(N=Nc2c(O)ccc3ccccc23)c1`: in [4], the outcome was inactive. Moreover, the AC50 in assay [1] was 0.107 µM (active).
With `NC(=O)Cn1c(=O)cc(CCN2CCN(c3nccc4sccc34)CC2)c2ccc(F)cc21`, in [3], the AC50 was 4.48 µM (active).
For the compound `O=c1n(CC2CO2)c(=O)n(CC2CO2)c(=O)n1CC1CO1` (configuration not stated), the compound was called inactive in assay [4].
As for `COC(=O)C(C)N(C(=O)Cc1ccccc1)c1c(C)cccc1C` (configuration not stated), the outcome in assay [6], in [7], in [8] and in assay [9] was inactive.
As for `OC(c1ccc(F)cc1)(c1cncnc1)c1ccccc1Cl` (configuration not stated), the call in [10], in assay [7], in assay [11], in assay [12], in assay [13] and in assay [14] was inactive. Besides, the compound was classed as inactive in [15]. The concentration at half-maximal activity (AC50) in assay [6] is 21.2 µM (active).

In general, AC50 refers to the concentration at which the activity in the assay is half-maximal.
